This is part of a sample that, as a whole, favours compounds with a hit. Of some 79,000 tested, about 15% had one in any assay. A number with no mark means an inactive call. Active and inactive are the calls of the source. Rule as the data show it: active = growth inhibition above about 70%; inactive = the rest.

From PubChem BioAssay (NCI) come the findings set out here.

A short description of the test: NCI Yeast Anticancer Drug Screen. Data for the mgt1 strain (AID 153). The following applies: S. cerevisiae mgt1 mutant growth inhibition, hits give high values. How it is done: Growth inhibition of yeast strains with defined genetic alterations is measured as a screen for potential anti-cancer activity. Selected strains with alterations in DNA damage repair or cell cycle control were exposed to compounds and growth inhibition was measured relative to vehicle treated controls. The strain used in this assay is mgt1

For `O=C1c2ccc(O)cc2C(=O)c2c(O)ccc(O)c21`, the growth inhibition by setting is: (at 1.2 µM) 1%; (at 3.7 µM) 10%; (at 11.0 µM) 78% (active); (at 33.0 µM) 93% (active); (at 100.0 µM) 91% (active).
For `CCCCCCCCCCCCCCCCCN`, the growth inhibition (at 1.2 µM) was -29%; the growth inhibition (at 3.7 µM) is -24%; the growth inhibition (at 11.0 µM) was 86% (active); the growth inhibition (at 33.0 µM) was 97% (active); the growth inhibition (at 100.0 µM) was 96% (active).
On to `Nc1c([N+](=O)[O-])cc2c3c(cccc13)CC2`, for which the growth inhibition by setting is: (at 1.2 µM) 5%; (at 3.7 µM) 18%; (at 11.0 µM) 31%; (at 33.0 µM) 22%; (at 100.0 µM) 39%.
Taken in the same sequence, the figures for `CN(C)CCNC(=O)c1cccc2nc3c(ccc4ccccc43)nc12` were -1%, -1%, 1%, 31% and 99% (active).
With `CCCCCC/C(C)=N/Nc1ccc([N+](=O)[O-])cc1[N+](=O)[O-]`, the growth inhibition reads like this: (at 1.2 µM) -3%; (at 3.7 µM) -9%; (at 11.0 µM) -5%; (at 33.0 µM) -11%; (at 100.0 µM) -12%.
With `O=S(=O)(O)CC[S][Sn]([S]CCS(=O)(=O)O)([c]1ccccc1)[c]1ccccc1`, the growth inhibition is -7% (at 1.2 µM); 45% (at 3.7 µM); 92% (active) (at 11.0 µM); 97% (active) (at 33.0 µM); 98% (active) (at 100.0 µM).
Take `CC[C@]1(O)C[C@H]2CN(CCc3c([nH]c4ccccc34)[C@@](C(=O)OC)(c3cc4c(cc3OC)N(C)[C@H]3[C@@](O)(C(=O)OC)[C@H](OC(C)=O)[C@]5(CC)C=CCN6CC[C@]43[C@@H]65)C2)C1`: the growth inhibition reads like this: (at 1.2 µM) -2%; (at 3.7 µM) -3%; (at 11.0 µM) -1%; (at 33.0 µM) -2%; (at 100.0 µM) -6%.
Turning to `[N-]=[N+]=NC1CC(n2ccc(=O)[nH]c2=O)OC1COC(c1ccccc1)(c1ccccc1)c1ccccc1` (stereo not given), the growth inhibition was 0% (at 1.2 µM); 3% (at 3.7 µM); 16% (at 11.0 µM); 76% (active) (at 33.0 µM); 80% (active) (at 100.0 µM).
